Compound activity as filed in PubChem.
Sampled rows, rich in hits. Any-hit rate of the full collection: about 5.2%.
SMARCA2 act – SMARCA2 function activation, primary screen. MG213 cells, MMTV-luciferase reporter, dexamethasone, overnight. activation, % at 9.1 µM. 1% of 370,000 active; in the data active = activation above about 7.8%;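 note: 0% = vehicle wells and 100% = reference activator wells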
SKN-1 block – inhibitors of C. elegans SKN-1 | inhibition, % at 21.8 µM | 0.49% of 360,000 active | C. elegans VP596 Pgst-4::GFP/RFP ratio, acrylamide-induced, 24 h;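 active = interference check ratio from 0.5 to 1.5 plus GFP to RFP signal ratio inhibition reaching or exceeding a fixed threshold, cut at about 30% in these data, passing the limit was not always enough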
Vif imaging – blocks HIV Vif function; HEK293T cells, Vif self-association by quenched fluorescence, imaging, 24 h; inhibition, % at 7.49 µM; 0.35% of 340,000 active; in the data active = inhibition above about 50%, passing the limit was not always enough
NadD block – blocks S. aureus nicotinate mononucleotide adenylyltransferase. purified NadD enzyme, colorimetric absorbance read-out. inhibition, % at 20 µM. 0.78% of 360,000 active; in the data active = inhibition above about 26%
esBAF inh – inhibitors of esBAF chromatin remodeling in mouse ES cells. Bmi1-luciferase knock-in reporter, 24 h; 100% = twice the neutral-well signal. reporter increase, % at 12.5 µM. 2% of 350,000 active. AID 602393; in the data active = activation above about 40%;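 note: 0% = median of the plate's neutral control wells and 100% = double that signal; a rise in the Bmi1 reporter signal indicates esBAF inhibition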
GRIN3A LBD mod – modulators (binders) of human NR3A ligand-binding domain; 2.5% of 340,000 active; Tm shift relative to glycine control, % at 25 µM; NR3A LBD differential scanning fluorimetry, Tm shift; 0% = protein alone, 100% = glycine-bound protein;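 active = melting temperature shift of at least 10% of the positive control shift, at one fixed dose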
An asterisk follows results filed as active; ! = a repeat was not active.

How did O=C(C[C@@H]1CC[C@H](NC(=O)c2ccccc2)[C@H](CO)O1)NCc1ccncn1 do in these assays?
esBAF inh: -7

What do the screens show for `O=C(CSc1nnnn1-c1ccc(Cl)cc1)NC(=O)Nc1ccc2c(c1)OCCO2`?
SMARCA2 act: 2; SKN-1 block: 11; Vif imaging: 31; NadD block: 29; esBAF inh: 56*; GRIN3A LBD mod: -3

How did Cc1cccc(CSc2ccc(-c3ccco3)nn2)c1 do in these assays?
SMARCA2 act: 2; SKN-1 block: 3; Vif imaging: -3; NadD block: -1; esBAF inh: 50*; GRIN3A LBD mod: 6

Results for N#Cc1cc(-c2ccccc2)nn1-c1ccccc1 ?
SMARCA2 act: -2; SKN-1 block: 35*; Vif imaging: -6; NadD block: 7; GRIN3A LBD mod: 5

What do the screens show for `CCCC(=O)Nc1nc(-c2ccccc2)ns1`?
SMARCA2 act: 2; SKN-1 block: 21; Vif imaging: -10; NadD block: -8; GRIN3A LBD mod: -20

Results for NS(=O)(=O)c1ccc(CNc2ccc3ccccc3n2)cc1 ?
SMARCA2 act: 2; SKN-1 block: 9; Vif imaging: -3; NadD block: -1; esBAF inh: 52*; GRIN3A LBD mod: 3

What do the screens show for `COc1cccc(CN(CC2CCCO2)S(=O)(=O)c2ccc(-n3cnnn3)c(OC)c2)c1` (stereo unspecified)?
SMARCA2 act: 2; SKN-1 block: 5; Vif imaging: -2; NadD block: -40; GRIN3A LBD mod: 10*

What do the screens show for `CO[C@H]1CN(C)C(=O)c2ccc(NC(=O)Nc3ccccc3)cc2OC[C@H](C)N(C(=O)Nc2c(C)noc2C)C[C@H]1C`?
esBAF inh: 0

How did CC1(C)CC1C(=O)Nc1ccc([N+](=O)[O-])cc1Br (stereo unspecified) do in these assays?
SMARCA2 act: 0; SKN-1 block: 12; Vif imaging: -13; NadD block: -7; esBAF inh: 5; GRIN3A LBD mod: 12*

Results for O=c1oc(-c2ccccc2)nc2sc3c(c12)CCCC3 ?
SMARCA2 act: 1; SKN-1 block: 8; Vif imaging: 1; NadD block: 3; esBAF inh: 56*; GRIN3A LBD mod: 2

What do the screens show for `CN1CCN(C(c2ccc(Br)cc2)c2cc(Cl)c3cccnc3c2O)CC1` (stereo unspecified)?
SMARCA2 act: -4; SKN-1 block: 8; Vif imaging: 20; NadD block: 25; esBAF inh: -37; GRIN3A LBD mod: 34*

What do the screens show for `COC(=O)/C=C1\SC(=NC(=O)c2ccc(-c3ccccc3)cc2)NC1=O`?
SMARCA2 act: -1; SKN-1 block: -7; Vif imaging: 0; NadD block: 31*; esBAF inh: 24; GRIN3A LBD mod: 5

How did COc1ccc(NC(=O)Nc2ccc3c(c2)CC(=O)N([C@@H](C)CO)C[C@@H](C)[C@@H](CN(C)C(=O)Nc2ccc(OC)cc2)O3)cc1 do in these assays?
esBAF inh: 3

How did COc1ccc(NC(=O)N2CCN(CCC#N)CC2)cc1 do in these assays?
SMARCA2 act: 2; SKN-1 block: -1; Vif imaging: -2; NadD block: 2; esBAF inh: 5; GRIN3A LBD mod: 1

Results for c1ccc(-c2nc(NCc3cccs3)c3ccccc3n2)cc1 ?
SMARCA2 act: 0; SKN-1 block: 12; Vif imaging: 5; NadD block: -5; esBAF inh: -8; GRIN3A LBD mod: 18*

How did CC(C)CC#Cc1ccc2c(c1)O[C@@H](CN(C)C(=O)C1CCCCC1)[C@@H](C)CN([C@H](C)CO)S2(=O)=O do in these assays?
esBAF inh: 2

What do the screens show for `CCCNC(=O)C[C@H]1CC[C@H]2[C@H](COc3ccc(NC(=O)Cc4ccccc4)cc3C(=O)N2C)O1`?
esBAF inh: 2

What do the screens show for `CN1CCN(c2ccc(Cl)cc2NC(=O)c2ccc(S(=O)(=O)N(C)C)cc2)CC1`?
SMARCA2 act: -2; SKN-1 block: 9; Vif imaging: 3; NadD block: -7; esBAF inh: -4; GRIN3A LBD mod: 2
